Where “and” joins values, the source holds several entries; their conditions need not be identical. Equal values may be shown once. Compounds without any hit were thinned out: in the full panel of roughly 83,000, 20% have a hit.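 Values shown are percent growth following 48 h exposure of cells in 96-well plates to a single concentration of compound; below 10 was considered active.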 A number with no mark means an inactive call. Calls of active or inactive are those of the source.
Each molecule was assayed on HS 578T breast (assay: NCI-60 one-dose screen, 48 h (100 = growth as untreated, 0 = no growth, -100 = all killed)). Settings: 10 µM unless noted.

SMILES | growth
N#CC1=C(c2cccs2)Nc2c(c(-c3ccccc3)nn2-c2ccccc2)C12C(=O)Nc1ccccc12 (configuration not stated) | 4.59% (active)
O=C1CC(c2ccc(I)cc2)OC2C=Cc3ccccc3C12 (configuration not stated) | 104%
COc1ccc([C@H]2C(C(=O)c3ccc(Cl)cc3)C3(N[C@@H]2c2ccccc2)C(=O)Nc2ccccc23)cc1 (some centres not stated) | 53.7%
COc1ccc2c(c1)N=c1c-2cc2c(O)[nH]c(=S)n2c1=O | 21.5%
Cc1cc(N=C(N)c2ccccc2)ccc1OCCCCCCCCn1ccnc1 | 13.6%
CS(=O)(=O)Nc1cc(-c2ccc3ncnc(N4CCc5cc(F)c(Cl)cc54)c3c2)cnc1Cl | -31.8% (active)
COc1cc(NC(=O)C(C)C)ccc1C(=O)NC(=S)Nc1ccc(S(N)(=O)=O)cc1 | 86.2%
CC1=C(C(=O)OC(C)C)C(c2ccc(O)cc2)NC(=O)N1 (configuration not stated) | 99.8%
COc1cccc(/C=C/c2nc3ccccc3c(=O)n2CC(=O)Nc2ccccc2)c1 | 3.02% (active)
COC(=O)c1c(C(=O)OC)c2ccc3c4ccccc4ccc3n2c1C(=O)OC | 92.7%
CCCCCCCCc1cccc(CC(=O)Nc2ccc(C)cc2C(=O)O)c1 | 89.8% [25 µM]
O=C(c1cc2cc(OCCCN3CCC3)ccc2[nH]1)N1C[C@@H](CCl)c2c1cc(OCc1ccccc1)c1ccccc21 | -8.06% (active)
CC(C)(C)OC(=O)N1CCC2(CC1)Oc1ccccc1[C@H]1CC(c3ccc(Br)cc3)=NN12 | 91.5%
COc1ccc(NC2=C(I)C(=O)C(C)=C(C)C2=O)cc1 | 85.6%
CC[C@]12C=CCN3CC[C@@]4(c5ccc(OC)cc5N(C)[C@H]4[C@@](O)(C(=O)OC)[C@@H]1OC(=O)CCCC[P+](c1ccc(F)cc1)(c1ccc(F)cc1)c1ccc(F)cc1)[C@@H]32 | -2.23% (active)
FC(F)(F)c1cc2c(Cl)ncnc2n1CCN1CCCCC1 | 56.3%

SMILES | growth
O=C(CSc1nnc(-c2ccc(-c3nc4ccc(Cl)cc4[nH]3)cc2)o1)Nc1ccccc1 | 40.6%
Cc1cccc(NCC(=O)N2CCN(c3ncnc4c3cnn4-c3ccccc3)CC2)c1 | 60.4%
CS(=O)(=O)c1ccc(-n2nc(C(=O)NCc3ccccc3)cc2-c2ccc(Cl)cc2)cc1 | 110%
CS(=O)(=O)Nc1cccc(-n2c(COc3ccc(OC(F)(F)F)cc3)nc3ccccc32)c1 | 47.9% and 101%
O=C(CSc1nc2sc3c(c2c(=O)n1-c1ccc(Cl)cc1)CCCC3)NNC(=O)c1ccc(Br)cc1 | 56.7%
O=C(c1ccc(Cl)cc1)C1[C@H](c2ccccc2Cl)[C@@H](c2ccccc2)NC12C(=O)Nc1ccccc12 (some centres not stated) | -38.3% (active)
O=C1NC(=NC23CC4CC(CC(C4)C2)C3)N/C1=C\c1ccc2ncccc2c1 | -15.3% (active)
N#CC1=C(c2ccco2)Nc2c(c(-c3ccccc3)nn2-c2ccccc2)C12C(=O)Nc1ccc(Cl)cc12 (configuration not stated) | -22.9% (active)
O=C(c1ccc(O)cc1)C1[C@H](c2ccccc2Br)[C@@H](c2ccccc2)NC12C(=O)Nc1ccccc12 (some centres not stated) | 49.1%
c1ccc(CSc2nnc(-c3ccc4nc(-c5ccccc5)[nH]c4c3)o2)cc1 | -1.88% (active)
O=C(CSc1nnc(-c2ccc(-c3nc4ccccc4[nH]3)cc2)o1)Nc1ccccc1 | 70.9%
CCCCCCCCCCCCCCCCCC(=O)Nc1ccc(OC)cc1 | 101%
Nc1nn2c(-c3cc4ccccc4oc3=O)ccnc2c1N=Nc1ccccc1 | 75.8%
O=C1NC(=S)/C(=C/c2cn(-c3ccccc3)nc2-c2ccccc2)S1 | 8.03% (active)
CC(Nc1ncnc2ccc(-c3ccc4oc(N)nc4c3)cc12)c1ccccc1 (configuration not stated) | -31.7% (active)
O=C(N/N=C/c1ccsc1)c1[nH]c2ccc(Br)cc2c1-c1ccccc1 | -13.3% (active)

From PubChem BioAssay (NCI)
